Assay results reported in PubChem BioAssay AID1159580 (chemical genetic matrix, 2015).
Where “and” joins values, the source holds several entries; their conditions need not be identical. Identical values can stand only once. About 2,000 (36%) of roughly 5,500 compounds were called active. Roughly 18% stayed inconclusive and do not appear here. Cut-off read from the data, not from the text of the source: active = normalized growth mostly below about 0.91 (no sharp cut-off); inconclusive = no clear call, values can overlap the other calls; inactive = mostly above about 0.92. This is one part of the list.

Assay: chemical genetic growth profiling, strain panel (AID 1159580);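 note: tested at 20 µM; growth read once vehicle control cultures reached saturation at 30 °C; 1 = growth at the plate median or of vehicle wells; lower values mean less growth of the strain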
Settings: S. cerevisiae deletion strains, growth OD

Measured: normalized growth

CC(C)=CC1C(CO)C1(C)C (centres undefined)
inactive: locus YAL021C, strain ccr4, active compounds read low 1.01 | locus YAL026C, strain drs2, active compounds read low 1.03 | locus YAL030W, strain snc1, active compounds read low 1.02 | locus YBL061C, strain skt5, active compounds read low 1.02 | locus YBR009C, strain hhf1, active compounds read low 1.03 | locus YBR021W, strain FUR4, active compounds read low 1.02 | locus YBR023C, strain chs3, active compounds read low 1.02 | locus YBR171W, strain sec66, active compounds read low 1.03 | locus YBR229C, strain ROT2, active compounds read low 1.02 | locus YBR231C, strain swc5, active compounds read low 1.02 | locus YBR279W, strain paf1, active compounds read low 1.02 | locus YCL011C, strain gbp2, active compounds read low 1.02 | locus YCL016C, strain dcc1, active compounds read low 1.02 | locus YCL029C, strain bik1, active compounds read low 0.994 | locus YCL061C, strain MRC1, active compounds read low 1.01 | locus YCL069W, strain vba3, active compounds read low 1.01 | locus YCR088W, strain abp1, active compounds read low 1.02 | locus YDL005C, strain med2, active compounds read low 1.03 | locus YDL035C, strain GPR1, active compounds read low 1.03 | locus YDL040C, strain nat1, active compounds read low 1.02 | locus YDL074C, strain BRE1, active compounds read low 1.03 | locus YDL101C, strain DUN1, active compounds read low 1.03 | locus YDL185W, strain tfp1, active compounds read low 0.999 | locus YDL192W, strain arf1, active compounds read low 1.01 | locus YDR001C, strain nth1, active compounds read low 1.01 | locus YDR069C, strain doa4, active compounds read low 1.04 | locus YDR101C, strain arx1, active compounds read low 1 | locus YDR137W, strain rgp1, active compounds read low 1.04 | locus YDR159W, strain sac3, active compounds read low 1.03 | locus YDR162C, strain NBP2, active compounds read low 1.03 | locus YDR195W, strain ref2 0.992 | locus YDR297W, strain sur2, active compounds read low 1.03 | locus YDR318W, strain mcm21, active compounds read low 0.995 | locus YDR334W, strain swr1, active compounds read low 1.02 | locus YDR335W, strain msn5, active compounds read low 1.02 | locus YDR388W, active compounds read low 0.999 | locus YDR392W, strain spt3, active compounds read low 0.981 | locus YDR502C, strain sam2, active compounds read low 0.994 | locus YEL003W, strain gim4, active compounds read low 1.02 | locus YEL037C, strain rad23, active compounds read low 1.02 | locus YEL061C, strain CIN8 (second series), active compounds read low 1.01 | locus YEL061C, strain CIN8, active compounds read low 1.01 | locus YER015W, strain faa2, active compounds read low 1.02 | locus YER016W, strain bim1, active compounds read low 1.02 | locus YER110C, active compounds read low 1.01 | locus YER111C, strain swi4, active compounds read low 1.02 | locus YER155C, strain BEM2 (second series), active compounds read low 1.04 | locus YER155C, strain BEM2, active compounds read low 1.01 | locus YER167W, strain BCK2, active compounds read low 1.02 | locus YFR010W, strain ubp6, active compounds read low 1.03 | locus YGL078C, strain dbp3, active compounds read low 1 | locus YGL086W, strain mad1, active compounds read low 1.01 | locus YGL167C, strain pmr1, active compounds read low 1.02 | locus YGL173C, strain kem1, active compounds read low 1.02 | locus YGL227W, strain vid30, active compounds read low 1.02 | locus YGL240W, strain doc1, active compounds read low 1.04 | locus YGL248W, strain PDE1, active compounds read low 1.03 | locus YGL253W, strain hxk2, active compounds read low 1.02 | locus YGR078C, strain PAC10, active compounds read low 1.04 | locus YGR135W, strain pre9, active compounds read low 1.01 | locus YGR252W, strain gcn5, active compounds read low 0.989 | locus YHR013C, strain ard1, active compounds read low 1.04 | locus YHR027C, strain rpn1, active compounds read low 1.02 | locus YHR030C, strain SLT2, active compounds read low 1.02 and 0.985 | locus YHR079C, strain IRE1 (second series), active compounds read low 1.01 | locus YHR079C, strain IRE1, active compounds read low 0.994 | locus YHR094C, strain hxt1, active compounds read low 0.984 | locus YHR129C, strain ARP1, active compounds read low 1.02 | locus YHR142W, strain chs7, active compounds read low 1.01 | locus YHR200W, strain rpn10, active compounds read low 1 | locus YIL066C, strain RNR3, active compounds read low 1.04 | locus YIL073C, strain SPO22, active compounds read low 1.02 | locus YIL125W, strain kgd1, active compounds read low 1.01 | locus YIR030C, strain dcg1, active compounds read low 1 | locus YJL092W, strain hpr5, active compounds read low 1.01 | locus YJL095W, strain BCK1 (second series), active compounds read low 1.02 | locus YJL095W, strain BCK1, active compounds read low 1.04 and 0.986 | locus YJL115W, strain asf1, active compounds read low 1.02 | locus YJL129C, strain trk1, active compounds read low 1.02 | locus YJL134W, strain LCB3, active compounds read low 1.02 | locus YJL154C, strain vps35, active compounds read low 1 | locus YJL164C, strain tpk1, active compounds read low 1.02 | locus YJL166W, strain qcr8, active compounds read low 1.02 | locus YJL168C, strain set2, active compounds read low 0.997 | locus YJL187C, strain SWE1 (second series), active compounds read low 1.04 | locus YJL187C, strain SWE1, active compounds read low 1.02 | locus YJR043C, strain POL32, active compounds read low 1.04 | locus YJR066W, strain TOR1, active compounds read low 0.957 | locus YKL009W, strain mrt4, active compounds read low 1 | locus YKL068W, active compounds read low 1.01 | locus YKL085W, strain MDH1 (second series), active compounds read low 0.998 | locus YKL085W, strain MDH1, active compounds read low 0.998 | locus YKL160W, strain elf1, active compounds read low 1.01 | locus YKL190W, strain CNB1, active compounds read low 1.02 | locus YKR001C, strain vps1, active compounds read low 1.01 | locus YKR026C, strain gcn3, active compounds read low 0.994 | locus YKR091W, strain srl3, active compounds read low 1.02 | locus YLL001W, strain dnm1, active compounds read low 1.03 | locus YLL026W, active compounds read low 1.02 | locus YLL041C, strain sdh2, active compounds read low 1.01 | locus YLR027C, strain aat2, active compounds read low 1.02 | locus YLR039C, strain RIC1, active compounds read low 1.07 | locus YLR058C, strain SHM2, active compounds read low 1.02 | locus YLR102C, strain apc9, active compounds read low 0.989 | locus YLR113W, strain HOG1, active compounds read low 0.976 | locus YLR221C, strain rsa3, active compounds read low 1.02 | locus YLR258W, strain gsy2, active compounds read low 1.03 | locus YLR262C, strain YPT6 (second series), active compounds read low 1.02 | locus YLR262C, strain YPT6, active compounds read low 1.07 | locus YLR268W, strain sec22, active compounds read low 0.999 | locus YLR320W, strain mms22, active compounds read low 1.04 | locus YLR330W, strain CHS5, active compounds read low 1.02 | locus YLR342W, strain FKS1 (second series), active compounds read low 1.02 | locus YLR342W, strain FKS1, active compounds read low 1.03 | locus YLR357W, strain rsc2, active compounds read low 1.04 | locus YLR370C, strain arc18, active compounds read low 1.01 | locus YLR371W, strain rom2, active compounds read low 1 | locus YLR384C, strain iki3, active compounds read low 0.999 | locus YLR418C, strain cdc73, active compounds read low 0.99 | locus YML016C, strain PPZ1, active compounds read low 1.02 | locus YML032C, strain rad52, active compounds read low 0.997 | locus YML120C, strain ndi1, active compounds read low 1.02 | locus YML124C, strain tub3, active compounds read low 1.01 | locus YMR058W, strain fet3, active compounds read low 1.01 | locus YMR078C, strain ctf18, active compounds read low 0.99 | locus YMR125W, strain sto1, active compounds read low 1.03 | locus YMR129W, active compounds read low 1.01 | locus YMR205C, strain PFK2, active compounds read low 1.04 | locus YMR223W, strain ubp8, active compounds read low 1.01 | locus YMR231W, strain pep5, active compounds read low 1.02 | locus YMR263W, strain SAP30, active compounds read low 1.03 | locus YMR307W, strain GAS1, active compounds read low 1.11 | locus YNL067W, strain RPL9B, active compounds read low 1.04 | locus YNL071W, strain lat1, active compounds read low 1.02 | locus YNL153C, strain GIM3, active compounds read low 1.04 | locus YNL183C, strain NPR1, active compounds read low 0.955 | locus YNL209W, strain ssb2, active compounds read low 1.03 | locus YNL233W, strain BNI4, active compounds read low 1.03 | locus YNL248C, strain rpa49, active compounds read low 1.02 | locus YNL250W, strain rad50, active compounds read low 0.994 | locus YNL271C, strain bni1, active compounds read low 1 | locus YNL298W, strain CLA4, active compounds read low 0.998 | locus YNL307C, strain MCK1, active compounds read low 1.01 | locus YNL322C, strain KRE1 (second series), active compounds read low 1.02 | locus YNR049C, strain mso1, active compounds read low 1.03 | locus YNR052C, strain pop2, active compounds read low 0.995 | locus YOL012C, strain htz1 0.795 | locus YOL147C, strain pex11, active compounds read low 0.993 | locus YOR001W, strain rrp6, active compounds read low 1.01 | locus YOR061W, strain CKA2, active compounds read low 1.02 | locus YOR069W, strain VPS5, active compounds read low 1.02 | locus YOR070C, strain gyp1, active compounds read low 1.02 | locus YOR080W, strain dia2, active compounds read low 1.02 | locus YOR083W, strain WHI5, active compounds read low 1.01 | locus YOR106W, strain vam3, active compounds read low 1.02 | locus YOR136W, strain idh2, active compounds read low 0.991 | locus YOR144C, strain elg1, active compounds read low 0.991 | locus YOR184W, strain ser1, active compounds read low 1.01 | locus YOR231W, strain MKK1, active compounds read low 0.978 | locus YOR265W, strain rbl2, active compounds read low 1.02 | locus YOR270C, strain vph1, active compounds read low 1.03 | locus YOR290C, strain snf2, active compounds read low 0.991 | locus YOR316C, strain cot1, active compounds read low 0.991 | locus YPL051W, strain arl3, active compounds read low 1.01 | locus YPL078C, strain atp4, active compounds read low 1.01 | locus YPL106C, strain sse1, active compounds read low 1.01 | locus YPL240C, strain hsp82, active compounds read low 1.03 | locus YPL241C, strain CIN2, active compounds read low 1.02 | locus YPL256C, strain CLN2, active compounds read low 0.97 | locus YPR119W, strain clb2, active compounds read low 0.989 | locus YPR141C, strain kar3, active compounds read low 1 | locus YPR163C, strain tif3, active compounds read low 0.99 | locus YPR167C, strain met16, active compounds read low 1.01 | strain wtn01, active compounds read low 0.99
